Screening data (PubChem BioAssay)
FMDV antiviral: blocks foot and mouth disease virus; FMDV antiviral cell-based qHTS; Potency, µM (doses to about 57.9 µM), actives largely listed as inhibitors; 1.2% of 410,000 active; calls by dose curve; tested in HEK293T cells; note: read-out not given here; nearly all actives have a fitted effect of over 45% in size
VACV mCherry inh: inhibitors of vaccinia virus infection (mCherry reporter signal); Vaccinia virus mCherry reporter infection, fluorescence; Potency, µM (doses to about 36.5 µM), usual class: inhibitors; 0.63% of 310,000 active; AID 720579; calls by dose curve; tested in A549 cells; note: nearly all actives have a fitted effect of over 35% in size
VACV Venus inh: vaccinia inhibition (Venus reporter); Vaccinia virus Venus reporter expression, fluorescence; Potency, µM (doses to about 36.5 µM), usual class: inhibitors; 0.46% of 330,000 active; AID 720580; calls by dose curve; tested in A549 cells; note: nearly all actives have a fitted effect of over 30% in size
Lassa entry inh: blocks Lassa virus binding to or entry into cells; Lassa virus pseudotype entry inhibition, cell reporter; Potency, µM (titrated, usually from 37.9 µM), usual class: inhibitors; 1.2% of 300,000 active; AID 540256; calls by dose curve; tested in HEK293 cells; note: nearly all actives have a fitted effect of over 50% in size
MARV entry inh: inhibitors of Marburg virus binding or cell entry; Marburg virus pseudotyped entry inhibition, cell reporter; Potency, µM (highest dose often 37.8 µM), actives largely listed as inhibitors; 1.8% of 300,000 active; AID 540276; calls by dose curve; tested in HEK293 cells
HCMV antiviral: human cytomegalovirus inhibition. AID 1259415. activity change, negative = inhibition, % at 57.5 µM. HFF cells, HCMV-luciferase reporter, 72 h; stronger effect = lower value. 4.5% of 410,000 active; in the data active = activity change below about -60%; inconclusive = no clear call, values can overlap the other calls; inactive = above about -39%
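Compounds were evaluated in HFFs infected with an HCMV luciferase reporter virus (MOI 1 PFU/cell). Luciferase in lysates collected 72 h post infection served as the replication measure.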
Of the large screens only hits and unclear results are named; the others gave an inactive call; ! = not confirmed by another sample. Most compounds without a hit are left out; they make up all but 6.5% or so of the library.

O=C(Nc1ccc(N2CCOCC2)cc1)c1ccc(COc2ccccc2)cc1	MARV entry inh inconclusive, HCMV antiviral -73.5
CC(C)c1ccc(/C=N/Nc2ccc(C(=O)O)cc2)cc1	FMDV antiviral 44.7µM, Lassa entry inh 0.651µM, MARV entry inh 1.46µM, HCMV antiviral -63.5 (no result: VACV mCherry inh, VACV Venus inh)
Cc1cc(/C=C2/SC(=S)N(c3cccc(Cl)c3)C2=O)c(C)n1-c1cccnc1	FMDV antiviral inconclusive, VACV mCherry inh inconclusive, VACV Venus inh inconclusive, Lassa entry inh inconclusive, MARV entry inh inconclusive, HCMV antiviral -93
OC(CN1CCN(c2ccc(F)cc2)CC1)c1ccc(Cl)cc1 (stereo unspecified)	MARV entry inh inconclusive
Cc1ccc(C2OCC(C)([N+](=O)[O-])CO2)cc1 (stereo unspecified)	none
Cc1cc2cc(C(c3nnnn3C3CCCC3)N(Cc3cccnc3)Cc3ccco3)c(=O)[nH]c2cc1C (stereo unspecified)	FMDV antiviral inconclusive, Lassa entry inh inconclusive, MARV entry inh 4.1µM, HCMV antiviral -67
CC(C)(C)N1C(=O)c2ccc(C(=O)Nc3cc(C(=O)O)cc(C(=O)O)c3)cc2C1=O	none (no result: VACV mCherry inh, VACV Venus inh, Lassa entry inh, MARV entry inh)
CSc1ccc(CN2CCC(C(=O)NCc3ccc(C)cc3)CC2)cc1	Lassa entry inh inconclusive, MARV entry inh 16.4µM (no result: VACV mCherry inh, VACV Venus inh)
CC1(C)CN(CCc2ccccc2)C(=O)[C@@H]1CC(=O)Nc1ccccc1	none (no result: FMDV antiviral, VACV mCherry inh, VACV Venus inh, MARV entry inh, HCMV antiviral)
COc1cc(/C=C2/CC/C(=C/c3ccc(O)c(OC)c3)C2=O)ccc1O	none (no result: Lassa entry inh, MARV entry inh)
O=C(c1ccc(-c2cccc(C(F)(F)F)c2)o1)N1CCCCCCC1	none
C/C(CC(=O)Nc1ccccn1)=N\NC(=O)c1ccccc1O	VACV mCherry inh 3.98µM, Lassa entry inh inconclusive, MARV entry inh inconclusive, HCMV antiviral -91.2
O=C(C(NS(=O)(=O)c1cccs1)c1ccccc1)N1CCN(c2ccccc2F)CC1 (stereo unspecified)	Lassa entry inh 7.3µM, MARV entry inh inconclusive
COc1cc(Cl)c(C)cc1NC(=O)CSc1cc(=O)n(C)c2cc(Cl)ccc12	FMDV antiviral inconclusive
COc1cc(OC)c2ccc(=O)oc2c1C(CCN1CCCC(C)C1)c1ccc(N(C)C)cc1 (stereo unspecified)	none (no result: Lassa entry inh, MARV entry inh)
Cc1ccc(C(=O)OCn2ncc(Cl)c(Cl)c2=O)cc1	FMDV antiviral 16µM, Lassa entry inh 23µM, MARV entry inh 15µM, HCMV antiviral -102 (no result: VACV mCherry inh, VACV Venus inh)
O=S(=O)(NCc1cccnc1)c1cccn1-c1ncc(C(F)(F)F)cc1Cl	MARV entry inh inconclusive, HCMV antiviral -61.2
CC(C)NS(=O)(=O)c1ccc(OCC(=O)N2CCN(c3ccccc3)CC2)cc1	none
CCCN1C(C(=O)c2ccccc2)=C(OC(=O)COc2ccc(C)cc2)c2ccccc2S1(=O)=O	VACV mCherry inh inconclusive, VACV Venus inh inconclusive, Lassa entry inh inconclusive, MARV entry inh inconclusive, HCMV antiviral -91
COc1ccc(CCNC(=O)CSC(=O)c2ccccc2)cc1OC	HCMV antiviral -60.2 (no result: VACV mCherry inh, VACV Venus inh, Lassa entry inh, MARV entry inh)
CC1(C2CCN(Cc3c[nH]c4ccccc34)CC2)NC(=O)N(CCN2CCOCC2)C1=O (stereo unspecified)	none (no result: Lassa entry inh, MARV entry inh, HCMV antiviral)
CCOC(=O)/C(C#N)=C/c1cn(CCC(=O)O)nc1-c1cccc(Br)c1	none
Cc1ccc(C2CC(=O)c3cnc(N4CCN(c5ccccc5)CC4)nc3C2)cc1 (stereo unspecified)	none (no result: VACV mCherry inh, VACV Venus inh)
COc1ccc(/C=N\n2nnc3ccccc32)cc1	Lassa entry inh 1.4µM, MARV entry inh 2µM
COc1ccc(CC(C)CC(=O)NCCc2ccc(OC)c(OC)c2)cc1 (stereo unspecified)	HCMV antiviral -60.6 (no result: VACV mCherry inh, VACV Venus inh, Lassa entry inh, MARV entry inh)
Fc1ccc(-c2nc(-c3cccs3)[nH]c2-c2ccc(F)cc2)cc1	FMDV antiviral 28µM, VACV mCherry inh inconclusive, VACV Venus inh inconclusive, Lassa entry inh inconclusive, MARV entry inh inconclusive
Cc1ccc(NC(=O)/C(=C/c2cccc([N+](=O)[O-])c2)NC(=O)C2CCCCC2)c(C)c1	VACV mCherry inh inconclusive, Lassa entry inh inconclusive, MARV entry inh inconclusive, HCMV antiviral -96 (no result: FMDV antiviral)
O=C(Cc1ccc(NC(=O)N2CCSc3ncccc32)cc1)NCc1cccc(Cl)c1	HCMV antiviral inconclusive (no result: MARV entry inh)
CC(C)N(C(=O)CSc1nnc(NC(=O)C2CCC2)s1)C(C)C	MARV entry inh inconclusive
N#Cc1cccc(NC(=O)C2CCN(c3nc(-c4ccc(Cl)cc4)no3)CC2)c1	FMDV antiviral 25.1µM, HCMV antiviral inconclusive (no result: MARV entry inh)
CCCCCn1c(=O)c(C(=O)Nc2ccccc2S(N)(=O)=O)c(O)c2ccccc21	VACV Venus inh inconclusive, Lassa entry inh inconclusive, MARV entry inh inconclusive, HCMV antiviral -101
CC(OC(=O)CCc1nc2ccccc2c(=O)[nH]1)C(=O)Nc1cccc(C(F)(F)F)c1 (stereo unspecified)	none
CCN(CCNC(=O)[C@H]1C=C(OC)C(=O)C[C@H](c2ccccc2)[C@@H]1C)C(C)=O	none (no result: FMDV antiviral, VACV mCherry inh, VACV Venus inh, Lassa entry inh, HCMV antiviral)
O=C(O)c1ccc(-n2ncc(Cl)c(Cl)c2=O)cc1	FMDV antiviral inconclusive (no result: Lassa entry inh, MARV entry inh, HCMV antiviral)
C=CCn1cc(C(=O)NCCCOCC)c(=O)c2cc(S(=O)(=O)N(CC)CC)ccc21	Lassa entry inh 6.51µM (no result: VACV mCherry inh, VACV Venus inh)
CCc1ccccc1NC(=O)Nc1c[nH]c(=O)[nH]c1=O	Lassa entry inh inconclusive (no result: MARV entry inh)
Cc1ccc(N=CC2=C(O)CC(c3ccccc3Cl)CC2=O)cc1 (stereo unspecified)	none (no result: VACV mCherry inh, VACV Venus inh, Lassa entry inh, MARV entry inh)
O=C(C1CCN(S(=O)(=O)c2cnc[nH]2)CC1)N1CCN(c2ccc([N+](=O)[O-])cc2)CC1	none (no result: VACV mCherry inh, VACV Venus inh, Lassa entry inh, MARV entry inh)
COc1nc(N/N=C/c2ccc(-c3ccccc3[N+](=O)[O-])o2)nc(N2CCOCC2)n1	MARV entry inh inconclusive
CCn1c(COc2ccc(=O)n(-c3ccccc3)n2)nnc1SCc1cccc(OC)c1	none (no result: VACV mCherry inh, VACV Venus inh)
Cc1ccc(F)c(NC(=O)/C(C#N)=C(\O)c2ccc(C(C)(C)C)cc2)c1	HCMV antiviral -63.2 (no result: VACV mCherry inh, VACV Venus inh, Lassa entry inh, MARV entry inh)
Cc1[nH]c2ccc(C(=O)OC(C)C(=O)N(C)c3ccccc3)cc2c1C (stereo unspecified)	VACV mCherry inh inconclusive, VACV Venus inh inconclusive, Lassa entry inh 5µM (no result: HCMV antiviral)
Cc1ccc2sc(N(CCCN(C)C)C(=O)c3ccco3)nc2c1C	HCMV antiviral -62 (no result: MARV entry inh)
N#CC1CCCc2c1[nH]c1ccc([N+](=O)[O-])cc21 (stereo unspecified)	Lassa entry inh inconclusive, MARV entry inh 10µM
O=C(c1sccc1Br)N1CCN(Cc2ccc3c(c2)OCO3)CC1	HCMV antiviral -63
COc1ccc(C(=O)Nc2ccc(C)cc2C(=O)c2ccccc2)c(OC)c1	FMDV antiviral inconclusive, HCMV antiviral inconclusive
CC(C)(C)c1ccc(C(=O)Nc2c(C(=O)c3ccc(F)cc3)oc3ccccc23)cc1	none
O=C(NNc1nc2ccccc2s1)Nc1ccc(F)cc1	none (no result: VACV mCherry inh, VACV Venus inh, Lassa entry inh, MARV entry inh)
CS(=O)(=O)c1cccc(-c2nnc(NC(=O)c3ccc4ncsc4c3)o2)c1	none
O=C(/C=C/c1ccc(N2CCC(c3ccccc3)=N2)cc1)c1ccccc1	none
COc1cccc(C2=NCCc3cc4c(cc32)OCO4)c1OC	MARV entry inh inconclusive
CCC1C(=O)NCCN1Cc1ccc2c(c1)CN(Cc1cc(OC)ccc1OC)CCO2 (stereo unspecified)	none (no result: Lassa entry inh, MARV entry inh, HCMV antiviral)
Cc1ccc(C(=O)NCCN(C)C)c(C)c1	Lassa entry inh inconclusive
CCOC(=O)[C@@H]1[C@H]2COc3ccccc3[C@@H]2N2C(=O)N(c3ccc(OC)cc3)C(=O)[C@@]12C	HCMV antiviral inconclusive (no result: Lassa entry inh, MARV entry inh)
CCCNc1nc(N)nc(-c2cc(Cl)ccc2OC)n1	none (no result: VACV mCherry inh)
CCC(C)Sc1cc(-c2nc3cc(C)ccn3c2NC2CCCCC2)ccc1OC (stereo unspecified)	FMDV antiviral inconclusive, VACV Venus inh inconclusive, HCMV antiviral -84! (no result: Lassa entry inh, MARV entry inh)
